# Experimental data published in PubChem BioAssay AID2238 (Southern Research Specialized Biocontainment Screening …, 2010).
# The source made the active and inactive calls. How the calls were made is not given here.
# Assay: antiviral protection of cells from WNV – synthesized analogs, SAR follow-up (AID 2238)
# Conditions: West Nile virus CPE inhibition in cells; max CPE inhibition: measured here: maximum CPE inhibition observed, at 40 µM, stronger effect = higher value unless noted; series mostly up to 40 µM
SMILES,max CPE inhibition,outcome
O=C(CSc1nc2ccccc2c(=O)n1-c1ccc(Cl)cc1)Nc1ccc2c(c1)CCC2,"45.5% [measured here: maximum CPE inhibition observed, at 20 µM, stronger effect = higher value]",–
CC(=O)Nc1ccc2nc3n(c(=O)c2c1)CCC3,2.33%,inactive
Cc1cccc2c(=O)n3c(nc12)CCC3,1.97%,inactive
CC1CCCC(C)N1CCCNC(=O)c1cc2c(s1)-c1ccccc1OC2 (centres undefined),"77% [measured here: maximum CPE inhibition observed, at 10 µM, stronger effect = higher value]",–
CN(C)CCCN1c2ccc([N+](=O)[O-])cc2CCc2cc([N+](=O)[O-])ccc21,"80.3% [measured here: maximum CPE inhibition observed, at 20 µM, stronger effect = higher value]",–
OC1c2cc(Br)ccc2N=C2CCCN21 (centres undefined),79.7%,–
CC1CCCN(CCCNC(=O)c2cc3c(s2)-c2ccccc2OC3)C1 (centres undefined),"71.4% [measured here: maximum CPE inhibition observed, at 10 µM, stronger effect = higher value]",–
O=C(CSc1nc2ccccc2c(=O)n1-c1ccc(F)cc1F)Nc1ccc(N2CCOCC2)cc1,"58% [measured here: maximum CPE inhibition observed, at 80 µM, stronger effect = higher value]",–
CCCN1CCN(CCCNC(=O)c2cc3c(s2)-c2c(C)cccc2OC3)CC1,"42.7% [measured here: maximum CPE inhibition observed, at 10 µM, stronger effect = higher value]",–
O=c1c2cc(Cl)cc(Cl)c2nc2n1CCC2,1.72%,inactive
O=C(CSc1nc2ccccc2c(=O)n1-c1ccc(F)cc1F)Nc1ccc2c(c1)CCC2,"64.8% [measured here: maximum CPE inhibition observed, at 80 µM, stronger effect = higher value]",–
CCCCN(C(=O)c1ccccc1Cl)c1nc(-c2ccc(OC)cc2)cs1,1.9%,inactive
CN(C)CCCNC(=S)N1CCN(c2nc(-c3ccccc3)cs2)CC1,"55.7% [measured here: maximum CPE inhibition observed, at 20 µM, stronger effect = higher value]",–
CCN(CC)CCCNC(=S)N1CCN(c2nc(-c3ccccc3)cs2)CC1,"76% [measured here: maximum CPE inhibition observed, at 20 µM, stronger effect = higher value]",–
O=C(CSc1nc2ccccc2c(=O)n1-c1ccccc1)Nc1ccc2c(c1)CCC2,72%,–
Brc1ccc2c(c1)CN1CCCC1=N2,54.9%,–
O=c1c2c(F)cccc2nc2n1CCC2,1.51%,inactive
O=C(Nc1nc(-c2ccc(Cl)cc2)cs1)c1cccc(Cl)c1,0.85%,inactive
Nc1ccc2nc3n(c(=O)c2c1)CCC3,1.56%,inactive
CCOC(=O)C1(Cc2ccccc2C(F)(F)F)CCN(C2CCN(C(C)C)CC2)CC1,59.8%,–
COc1ccccc1NC(=O)CSc1nc2ccccc2c(=O)n1-c1ccc(F)cc1,"0.86% [measured here: maximum CPE inhibition observed, at 20 µM, stronger effect = higher value]",inactive
Cc1cccc2c1-c1sc(C(=O)NCCCN3CCC(C)CC3)cc1CO2,"30.6% [measured here: maximum CPE inhibition observed, at 10 µM, stronger effect = higher value]",–
O=C(CSc1nc2ccccc2c(=O)n1-c1ccc(Cl)c(Cl)c1)Nc1ccc2c(c1)CCC2,63.1%,–
O=C(CSc1nc2ccccc2c(=O)n1-c1ccccc1F)Nc1ccc2c(c1)CCC2,"71.6% [measured here: maximum CPE inhibition observed, at 20 µM, stronger effect = higher value]",–
O=C(CSc1nc2ccccc2c(=O)n1-c1ccc(F)c(Cl)c1)Nc1ccc2c(c1)CCC2,"65.7% [measured here: maximum CPE inhibition observed, at 20 µM, stronger effect = higher value]",–
CC1CC(C)CN(CCCNC(=O)c2cc3c(s2)-c2ccccc2OC3)C1 (centres undefined),"41.1% [measured here: maximum CPE inhibition observed, at 20 µM, stronger effect = higher value]",–
